Assay results taken from PubChem BioAssay (NCI).
“And” between values parts separate entries of the source, which are not always exact repeats. Equal values may be shown once. The panel holds about 83,000 compounds, 20% with a hit somewhere; the sample as a whole holds those more often.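 Single-dose data. Exposure time 48 hours. Values below 10 considered active.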 The source made the active and inactive calls.

Tests used:
Experiment in all cases: NCI-60 one-dose screen, 48 h (100 = growth as untreated, 0 = no growth, -100 = all killed)
Conditions in all cases: 10 µM unless noted
SR leukemia = system: SR leukemia
RPMI-8226 leukemia = system: RPMI-8226 leukemia
OVCAR-8 ovarian = system: OVCAR-8 ovarian
OVCAR-5 ovarian = system: OVCAR-5 ovarian
OVCAR-4 ovarian = system: OVCAR-4 ovarian
SK-OV-3 ovarian = system: SK-OV-3 ovarian
IGROV1 ovarian = system: IGROV1 ovarian
OVCAR-3 ovarian = system: OVCAR-3 ovarian
HS 578T breast = system: HS 578T breast
NCI/ADR-RES ovarian = system: NCI/ADR-RES ovarian

| Compound | growth (SR leukemia) | growth (RPMI-8226 leukemia) | growth (OVCAR-8 ovarian) | growth (OVCAR-5 ovarian) | growth (OVCAR-4 ovarian) | growth (SK-OV-3 ovarian) | growth (IGROV1 ovarian) | growth (OVCAR-3 ovarian) | growth (HS 578T breast) | growth (NCI/ADR-RES ovarian) |
| --- | --- | --- | --- | --- | --- | --- | --- | --- | --- | --- |
| O=C(O)C1C2C=CC(C2)C1C(=O)O (stereo not given) | 108% (inactive) and 36.9% (inactive) and 94.8% (inactive) | 103% (inactive) and 29.3% (inactive) and 98.3% (inactive) | 103% (inactive) and 27.9% (inactive) | 102% (inactive) and 35.6% (inactive) and 98.9% (inactive) | 99.2% (inactive) and 106% (inactive) | 113% (inactive) and 65.1% (inactive) and 106% (inactive) | 95.2% (inactive) and 25.2% (inactive) and 106% (inactive) | 113% (inactive) and 41.1% (inactive) and 108% (inactive) | 102% (inactive) and 105% (inactive) | 104% (inactive) and 112% (inactive) and 118% (inactive) |
| Nc1ccc(N=Nc2ccc(S(=O)(=O)O)cc2)cc1S(=O)(=O)O | 108% (inactive) and 157% (inactive) | 86.7% (inactive) and 40.2% (inactive) | 96.5% (inactive) and 79.6% (inactive) | 101% (inactive) and 107% (inactive) | 118% (inactive) and 87.9% (inactive) | 105% (inactive) and 106% (inactive) | 79.3% (inactive) and 76.1% (inactive) | 108% (inactive) and 210% (inactive) | 83.7% (inactive) and 88.9% (inactive) | 95.6% (inactive) and 99.4% (inactive) |
| CC1(C)[C@@H](OC(=O)CCC(=O)O)CC[C@]2(C)[C@H]3C(=O)C=C4[C@@H]5C[C@@](C)(C(=O)O)CC[C@]5(C)CC[C@@]4(C)[C@]3(C)CC[C@@H]12 | 94.3% (inactive) and -13% (active) | 104% (inactive) and -42.2% (active) | 106% (inactive) and -14.1% (active) | 104% (inactive) and -74.9% (active) | 87.9% (inactive) and -0.335% (active) | 102% (inactive) and -64.1% (active) | 105% (inactive) and -35.8% (active) | 99.7% (inactive) and -94% (active) | 112% (inactive) and -12.9% (active) | 107% (inactive) and -0.161% (active) |
| CCOc1ccc2c(S(=O)(=O)O)cccc2c1[N+](=O)[O-] | 100% (inactive) and 94.2% (inactive) | 98.1% (inactive) and 95.9% (inactive) | 104% (inactive) and 97.6% (inactive) | 102% (inactive) and 112% (inactive) | 123% (inactive) and 109% (inactive) | 102% (inactive) and 106% (inactive) | 96.3% (inactive) and 114% (inactive) | 107% (inactive) and 112% (inactive) | 102% (inactive) and 94.5% (inactive) | 103% (inactive) and 106% (inactive) |
| CN1CCN(CCC=C2c3ccccc3Sc3ccc(S(=O)(=O)N(C)C)cc32)CC1 | 2.47% (active) | 26.4% (inactive) and 23.4% (inactive) | 83.8% (inactive) and 95.7% (inactive) | 80.1% (inactive) | 80.6% (inactive) and 85.2% (inactive) | 87.7% (inactive) and 96.7% (inactive) | 62.1% (inactive) and 58.2% (inactive) | 91.4% (inactive) and 71.7% (inactive) | 52.5% (inactive) and 65.4% (inactive) | 74.7% (inactive) and 84.9% (inactive) |
| O=C(O)C1(C(=O)O)CCC1.[NH2-].[NH2-].[Pt+2] | 122% (inactive) and 50.7% (inactive) | 104% (inactive) | 102% (inactive) | 97.6% (inactive) and 83.7% (inactive) | 109% (inactive) and 92.2% (inactive) | 104% (inactive) and 107% (inactive) | 95.6% (inactive) | 117% (inactive) and 105% (inactive) | 105% (inactive) and 112% (inactive) | 103% (inactive) and 99.7% (inactive) |
| Clc1nc(Oc2ccccc2)nc(-c2cn(-c3ccccc3)c3ccccc23)n1 | -31.7% (active) | 49.1% (inactive) | 38.8% (inactive) | 101% (inactive) | 98.8% (inactive) | 103% (inactive) | 28.3% (inactive) | 7.87% (active) | 44.1% (inactive) | 84.9% (inactive) |
| Cc1nnc(NC/C=C/c2ccccc2)s1 | 113% (inactive) | 102% (inactive) and 118% (inactive) | 102% (inactive) | 112% (inactive) | 102% (inactive) and 111% (inactive) | 98.4% (inactive) and 118% (inactive) | 112% (inactive) and 114% (inactive) | 99.7% (inactive) | 122% (inactive) and 105% (inactive) | 103% (inactive) and 102% (inactive) |
| CN(C)CCCN1c2ccccc2Sc2ccc(Cl)cc21 | 67.9% (inactive) and 105% (inactive) and 62.2% (inactive) | 71% (inactive) and 97.9% (inactive) and 103% (inactive) | 85.6% (inactive) and 93% (inactive) and 94.2% (inactive) | 90.8% (inactive) and 113% (inactive) and 95.6% (inactive) | 83.3% (inactive) and 113% (inactive) and 85.9% (inactive) | 24.1% (inactive) and 76.5% (inactive) | 69.7% (inactive) and 63.4% (inactive) | 84.2% (inactive) and 112% (inactive) and 83.4% (inactive) | 90.3% (inactive) and 90.2% (inactive) and 89.1% (inactive) | 85% (inactive) and 109% (inactive) and 89.5% (inactive) |
| ClC/C=C/CSc1ncnc2nc[nH]c12 | 74.4% (inactive) | 98.7% (inactive) | 106% (inactive) | 112% (inactive) and 104% (inactive) | 108% (inactive) and 99% (inactive) | 95% (inactive) and 107% (inactive) | 113% (inactive) and 101% (inactive) | 119% (inactive) and 114% (inactive) | 105% (inactive) and 119% (inactive) | 106% (inactive) and 108% (inactive) |
| CCCCCCCCCCCCCCCCOc1ccc(C)cc1 | 97.9% (inactive) | 118% (inactive) | 106% (inactive) | 99.9% (inactive) | 99.8% (inactive) | 108% (inactive) | 127% (inactive) | 108% (inactive) | 110% (inactive) | 103% (inactive) |
| Cc1nn(-c2ccccc2)nc1C(=O)Nc1ccccc1C(=O)NCC1CC1 | 54.5% (inactive) | 92.9% (inactive) and 92% (inactive) | 95.8% (inactive) and 30.7% (inactive) | 99.6% (inactive) and 86.8% (inactive) | 106% (inactive) and 40.5% (inactive) | 99% (inactive) and 91% (inactive) | 108% (inactive) and 33.7% (inactive) | 133% (inactive) and 54.2% (inactive) | 127% (inactive) and 24.2% (inactive) | 89.6% (inactive) and 41.4% (inactive) |
| COc1ccc2ccccc2c1/C=N/N1CCCCC1 | 108% (inactive) | 91.3% (inactive) | 95.4% (inactive) | 98.7% (inactive) | 99.5% (inactive) | 111% (inactive) | 116% (inactive) | 103% (inactive) | 98.5% (inactive) | 90.9% (inactive) |
| O=C(O)CSCc1nc2ccccc2[nH]1 | 96.5% (inactive) | 94% (inactive) | 113% (inactive) | 110% (inactive) | 107% (inactive) | 113% (inactive) | 109% (inactive) | 106% (inactive) | 102% (inactive) | 101% (inactive) |
| O=C1c2ccccc2C(=O)c2c(NCCNCCO)ccc(NCCNCCO)c21 | 57.6% (inactive) and 5.34% (active) and -17.9% (active) | 55.6% (inactive) and 54% (inactive) and 33.8% (inactive) | 0.849% (active) and 17.5% (inactive) | -51.8% (active) and 43.9% (inactive) and 35.5% (inactive) | -16.3% (active) and 1.58% (active) and 1.59% (active) | -4.52% (active) and 27.8% (inactive) and 34.9% (inactive) | 29.1% (inactive) and 16.9% (inactive) | 64.1% (inactive) and 44.1% (inactive) | -20.7% (active) and -14.7% (active) and 30.7% (inactive) | -24.9% (active) and 93.1% (inactive) and 102% (inactive) |
